Records with an inconclusive call do not appear. Active and inactive are the calls of the source. Unless noted, calls come from the whole dose curve; as a rule, active = well fitted curve in either direction with a large enough effect (not every such curve was filed as active); inconclusive = small, poorly fitted or top-dose-only effect, or another doubt; inactive = flat fitted curve, though single readings scatter. Some results are limits rather than exact numbers.

Sequence of Lysosomal acid glucosylceramidase (Homo sapiens) (P04062 whole entry, looked up): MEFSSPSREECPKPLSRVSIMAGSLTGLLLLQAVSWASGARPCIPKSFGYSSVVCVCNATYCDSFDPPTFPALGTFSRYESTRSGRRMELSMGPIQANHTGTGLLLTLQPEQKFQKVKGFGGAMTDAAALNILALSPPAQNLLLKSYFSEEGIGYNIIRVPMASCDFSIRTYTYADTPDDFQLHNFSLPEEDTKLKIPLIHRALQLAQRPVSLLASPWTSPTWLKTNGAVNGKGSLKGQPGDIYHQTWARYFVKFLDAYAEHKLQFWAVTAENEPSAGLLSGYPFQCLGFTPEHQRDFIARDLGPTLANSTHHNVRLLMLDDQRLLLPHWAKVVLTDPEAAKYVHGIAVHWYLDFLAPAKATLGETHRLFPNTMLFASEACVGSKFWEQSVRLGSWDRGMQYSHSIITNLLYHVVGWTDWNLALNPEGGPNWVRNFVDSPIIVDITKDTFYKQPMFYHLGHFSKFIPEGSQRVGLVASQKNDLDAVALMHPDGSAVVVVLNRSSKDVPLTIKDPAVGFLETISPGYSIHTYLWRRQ

The first assay has as its target Lysosomal acid glucosylceramidase (Homo sapiens) (UniProt P04062). Nature of the assay: Glucocerebrosidase-p2 (AID 348; in the data active = potency below about 10 µM; note: potency is the fitted concentration of half-maximal effect). To be noted: purified GBA, blue fluorogenic substrate, 40 min. The method in brief: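 Compounds titrated from 0.6 nM upwards against 0.2 nM enzyme in pH 5.9 citric acid/KH2PO4, taurocholate, tween-20; blue fluorogenic substrate 80 uM, 40 min room temperature, stopped and read Ex 365/Em 440 for AC50.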
For the compound `Cc1noc(C)c1-c1nccc(NCc2ccccc2)n1`, the Potency was > 2.29 µM (inactive).
The same measure, in the same setting: as for `c1ccc(CNc2cc(-c3ccoc3)ncn2)cc1`, the figure is > 11.4 µM (inactive); as for `CN(Cc1ccco1)c1cc(-c2cccnc2)ncn1`, > 11.4 µM (inactive).
On to `c1cncc(CNc2cc(-c3ccoc3)ncn2)c1`, for which the Potency is > 11.4 µM (inactive).
Regarding `CC(=O)NCCNc1nc(-c2c(C)noc2C)nc2ccccc12`, the Potency was > 11.4 µM (inactive).
Same read-out and setting: next, `CC(=O)NCCNc1ccnc(-c2ccccc2C)n1`: > 11.4 µM (inactive); `Cc1cnc(CNc2ccnc(-c3cccc(NS(C)(=O)=O)c3)n2)cn1`: > 11.4 µM (inactive); `CS(=O)(=O)Nc1cccc(-c2cc(NCc3ccccc3)ncn2)c1`: > 11.4 µM (inactive).
On the same count and under the same terms, next, `CCNc1ncc2nc(-c3cccc(C#N)c3)c(=O)n(CCC#N)c2n1`: > 11.4 µM (inactive).
In the case of `c1ccc(CNc2nc(-c3ccoc3)nc3ccccc23)cc1`, the Potency is > 2.29 µM (inactive).
Same read-out and setting: next, `COc1ccc(CNc2ccnc(-c3cccnc3)n2)c(OC)c1`: > 11.4 µM (inactive).
The same measure, in the same setting: next, `COCCn1c(=O)c(-c2cccc(F)c2)nc2cncnc21`: > 11.4 µM (inactive); `CN(Cc1ccco1)c1ccnc(-c2cccnc2)n1`: > 11.4 µM (inactive); `O=c1c(-c2cccc(Cl)c2)nc2cncnc2n1Cc1ccccc1`: > 11.4 µM (inactive).
Same read-out and setting: as for `CS(=O)(=O)Nc1cccc(-c2cncnc2Nc2ccccc2)c1`, the figure is > 11.4 µM (inactive).
Turning to `COc1ccc(CNc2ncncc2-c2ccc(N(C)C)cc2)c(OC)c1`, the Potency is > 11.4 µM (inactive).
`COc1cccc(Cn2c(=O)c(-c3cccc(C#N)c3)nc3cnc(OC)nc32)c1`: the Potency was > 11.4 µM (inactive).
Same read-out and setting: as for `O=c1c(-c2cccs2)nc2cncnc2n1-c1ccccc1`, the figure is > 11.4 µM (inactive); as for `Cn1cc(-c2nc3cncnc3n(C3CC3)c2=O)c2ccccc21`, > 11.4 µM (inactive); as for `Clc1ccccc1-c1nccc(NCCN2CCOCC2)n1`, > 11.4 µM (inactive).
With `COc1cccc(-c2cncnc2NCc2cnc(C)cn2)c1`, the Potency was > 11.4 µM (inactive).
Still for that read-out and setting: next, `c1ccc(Nc2ncncc2-c2ccoc2)cc1`: > 11.4 µM (inactive).
For `CN(C)C(=O)c1ccc(-c2nccc(-n3ccnc3)n2)cc1`, the Potency was > 11.4 µM (inactive).
For the compound `COc1cccc(-c2cncnc2NCc2cccs2)c1`, the Potency was > 11.4 µM (inactive).
Turning to `COc1ccc2[nH]cc(CCNc3ncncc3-c3cccnc3)c2c1`, the Potency was > 11.4 µM (inactive).
Same read-out and setting: next, `COc1ccccc1-c1cc(Nc2ccn[nH]2)ncn1`: > 11.4 µM (inactive); `COc1ccccc1-c1cncnc1NCc1cccs1`: > 11.4 µM (inactive); `N#Cc1ccccc1-c1ccc2ncnc(NCCN3CCOCC3)c2c1`: > 11.4 µM (inactive).
Regarding `CN(Cc1ccco1)c1ncncc1-c1cccnc1`, the Potency is > 11.4 µM (inactive).
Regarding `COc1ccc2[nH]cc(CCNc3ccnc(-c4ccc5c(c4)OCO5)n3)c2c1`, the Potency is 7.76 µM (active).
As to `Cc1ccccc1-c1cc(NCc2cccnc2)ncn1`, the Potency is > 11.4 µM (inactive).
On the same count and under the same terms, as for `CCNc1ncc2nc(-c3cccs3)c(=O)n(-c3ccccc3)c2n1`, the figure is > 11.4 µM (inactive).
The same measure, in the same setting: as for `COCCNc1nc(-c2c(C)noc2C)nc2ccccc12`, the figure is > 11.4 µM (inactive).
As for `COc1ccccc1-c1nc(N(C)Cc2ccco2)c2ccccc2n1`, the Potency is > 11.4 µM (inactive).
As for `COc1ccccc1-c1cncnc1NCc1ccccc1`, the Potency is > 11.4 µM (inactive).
The same measure, in the same setting: next, `COc1ccccc1-c1nc(NCCN2CCOCC2)c2ccccc2n1`: > 11.4 µM (inactive); `c1csc(CNc2nc(-c3ccoc3)nc3ccccc23)c1`: > 11.4 µM (inactive).
Still for that read-out and setting: next, `Cc1ccccc1-c1cc(N(C)Cc2ccco2)ncn1`: > 11.4 µM (inactive); `CN(C)C(=O)c1ccc(-c2ccc3ncnc(N4CCOCC4)c3c2)cc1`: > 11.4 µM (inactive); `CS(=O)(=O)Nc1cccc(-c2cncnc2-n2ccnc2)c1`: > 11.4 µM (inactive).

System in the next assay: not listed separately
Kind of assay: AP1 Signaling Pathway (AID 357). Note: % is set by controls: 0 for no effect and ±100 for the full control effect. To be noted: ME-180 (cervical carcinoma) AP-1-bla reporter, EGF-induced, beta-lactamase ratio, 5 h; at 7.69 µM (top of the series) unless noted. The method in brief:
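AP-1-bla ME-180 cells with beta-lactamase reporter under AP-1 response element, stimulated with EC50 EGF; compounds titrated, 5 hours at 37 degrees Celsius. CCF4 read at 460/530 nm ratio; positive and negative modulators judged by AC50.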
As for `Cc1noc(C)c1-c1nccc(NCc2ccccc2)n1`, the activity change, negative = inhibition was 0.193% (inactive).
For the compound `c1ccc(CNc2cc(-c3ccoc3)ncn2)cc1`, the activity change, negative = inhibition is -7.43% (inactive).
The same measure, in the same setting: as for `CN(Cc1ccco1)c1cc(-c2cccnc2)ncn1`, the figure is 11.4% (inactive).
On the same count and under the same terms, next, `c1cncc(CNc2cc(-c3ccoc3)ncn2)c1`: 0.0422% (inactive); `CC(=O)NCCNc1nc(-c2c(C)noc2C)nc2ccccc12`: 5.25% (inactive).
Consider `CC(=O)NCCNc1ccnc(-c2ccccc2C)n1`, for which the activity change, negative = inhibition is 12.2% (inactive).
The same measure, in the same setting: as for `Cc1cnc(CNc2ccnc(-c3cccc(NS(C)(=O)=O)c3)n2)cn1`, the figure is -6.82% (inactive).
Still for that read-out and setting: as for `CS(=O)(=O)Nc1cccc(-c2cc(NCc3ccccc3)ncn2)c1`, the figure is -7.54% (inactive); as for `CCNc1ncc2nc(-c3cccc(C#N)c3)c(=O)n(CCC#N)c2n1`, 12.8% (inactive).
On the same count and under the same terms, as for `c1ccc(CNc2nc(-c3ccoc3)nc3ccccc23)cc1`, the figure is -9.34% (inactive); as for `COc1ccc(CNc2ccnc(-c3cccnc3)n2)c(OC)c1`, -5.2% (inactive).
As to `COCCn1c(=O)c(-c2cccc(F)c2)nc2cncnc21`, the activity change, negative = inhibition was -16% (inactive).
Take `CN(Cc1ccco1)c1ccnc(-c2cccnc2)n1`: the activity change, negative = inhibition is 16.2% (inactive).
On the same count and under the same terms, next, `O=c1c(-c2cccc(Cl)c2)nc2cncnc2n1Cc1ccccc1`: -3.36% (inactive); `CS(=O)(=O)Nc1cccc(-c2cncnc2Nc2ccccc2)c1`: -20.2% (inactive); `COc1ccc(CNc2ncncc2-c2ccc(N(C)C)cc2)c(OC)c1`: -8.89% (inactive).
With `COc1cccc(Cn2c(=O)c(-c3cccc(C#N)c3)nc3cnc(OC)nc32)c1`, the activity change, negative = inhibition was -6.86% (inactive).
For `O=c1c(-c2cccs2)nc2cncnc2n1-c1ccccc1`, the activity change, negative = inhibition is -11.2% (inactive).
As for `Cn1cc(-c2nc3cncnc3n(C3CC3)c2=O)c2ccccc21`, the activity change, negative = inhibition is -14.5% (inactive).
As for `Clc1ccccc1-c1nccc(NCCN2CCOCC2)n1`, the activity change, negative = inhibition is 4.13% (inactive).
On the same count and under the same terms, as for `COc1cccc(-c2cncnc2NCc2cnc(C)cn2)c1`, the figure is -11.3% (inactive).
With `c1ccc(Nc2ncncc2-c2ccoc2)cc1`, the activity change, negative = inhibition is -25% (inactive).
The same measure, in the same setting: as for `CN(C)C(=O)c1ccc(-c2nccc(-n3ccnc3)n2)cc1`, the figure is 4.46% (inactive); as for `COc1cccc(-c2cncnc2NCc2cccs2)c1`, -25% (inactive).
Turning to `COc1ccc2[nH]cc(CCNc3ncncc3-c3cccnc3)c2c1`, the activity change, negative = inhibition was 9.96% (inactive).
For `COc1ccccc1-c1cc(Nc2ccn[nH]2)ncn1`, the activity change, negative = inhibition is -9.99% (inactive).
On the same count and under the same terms, as for `COc1ccccc1-c1cncnc1NCc1cccs1`, the figure is 0.247% (inactive).
On the same count and under the same terms, as for `N#Cc1ccccc1-c1ccc2ncnc(NCCN3CCOCC3)c2c1`, the figure is 1.67% (inactive); as for `CN(Cc1ccco1)c1ncncc1-c1cccnc1`, 1.77% (inactive).
As for `COc1ccc2[nH]cc(CCNc3ccnc(-c4ccc5c(c4)OCO5)n3)c2c1`, the activity change, negative = inhibition is -11.1% (inactive).
On the same count and under the same terms, next, `Cc1ccccc1-c1cc(NCc2cccnc2)ncn1`: 6.3% (inactive).
With `CCNc1ncc2nc(-c3cccs3)c(=O)n(-c3ccccc3)c2n1`, the activity change, negative = inhibition was -0.879% (inactive).
In the case of `COCCNc1nc(-c2c(C)noc2C)nc2ccccc12`, the activity change, negative = inhibition was 1.66% (inactive).
Same read-out and setting: as for `COc1ccccc1-c1nc(N(C)Cc2ccco2)c2ccccc2n1`, the figure is 27.9% (inactive).
Still for that read-out and setting: as for `COc1ccccc1-c1cncnc1NCc1ccccc1`, the figure is 4.35% (inactive); as for `COc1ccccc1-c1nc(NCCN2CCOCC2)c2ccccc2n1`, 7.09% (inactive); as for `c1csc(CNc2nc(-c3ccoc3)nc3ccccc23)c1`, -9.82% (inactive).
Turning to `Cc1ccccc1-c1cc(N(C)Cc2ccco2)ncn1`, the activity change, negative = inhibition was 7.17% (inactive).
For `CN(C)C(=O)c1ccc(-c2ccc3ncnc(N4CCOCC4)c3c2)cc1`, the activity change, negative = inhibition was -25.6% (inactive).
As for `CS(=O)(=O)Nc1cccc(-c2cncnc2-n2ccnc2)c1`, the activity change, negative = inhibition was 7.32% (inactive).

For the origin of these results see PubChem BioAssay (NCATS).
